NR3A LBD binder – modulates the human NR3A ligand-binding domain; NR3A LBD differential scanning fluorimetry, Tm shift; 0% = protein alone, 100% = glycine-bound protein; Tm shift relative to glycine control, % at 25 µM; 340,000 tested, 2.5% active; AID 1259313;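 active = melting temperature shift of at least 10% of the positive control shift, at one fixed dose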
EBNA-1 inh – blocks EBNA-1 binding to DNA | EBNA-1 DNA binding, fluorescence polarization | AID 1950 | inhibition, % at 14.8 µM | 300,000 tested, 0.34% active; in the data active = inhibition above about 28%
TPT1 inhibitor – blocks Candida albicans tRNA 2'-phosphotransferase; AID 1962; inhibition, % at 5 µM; recombinant caTPT1, FP RNA substrate dephosphorylation; 300,000 tested, 0.81% active;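 active = inhibition above the mean of all tested compounds plus 3 SD, set per screening campaign, cut at about 24% in these data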;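 note: plate controls were DMSO alone for no effect and ferristatin control at 100 nM for full effect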
Rpn11 inh – blocks the human proteasome subunit Rpn11 | O00487 | human 26S proteasome, Ub4-pepOG fluorescence polarization; 20S core pre-blocked with epoxomicin | inhibition, % at 20 µM | 360,000 tested, 0.59% active;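 active = inhibition at 20 µM, scaled to each plate's controls, above about 33%, limit read from the data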
dFosB act – mouse delta FosB homodimer activation | 340,000 tested, 0.99% active | P13346 | purified delta FosB, TAMRA-CDK5 oligo fluorescence polarization; percent of positive-control signal above neutral wells | activation, % at 25 µM;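 active = mean activation above about 17%, with every replicate also reaching it, limit read from the data, passing the limit was not always enough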
ZTA DNA inh – counter-screen for EBNA-1 inhibitors: inhibitors of Epstein-Barr virus ZTA; P03206; ZTA-DNA binding, fluorescence polarization; inhibition, % at 11 µM; 320,000 tested, 0.15% active; AID 2234; in the data active = inhibition above about 33%
Rpn11 confirm – Rpn11 inhibition confirmation, single concentration; purified human 26S proteasome, Ub4-pepOG fluorescence polarization; proteasome pretreated with epoxomicin; shares compounds with Rpn11 inh; 1,900 tested, 29% active; AID 602318; inhibition, % at 20 µM
MMP-2 inh – counter-screen for RPN11 inhibitors: inhibition of human MMP-2 | recombinant MMP-2, FRET peptide cleavage fluorescence | shares compounds with Rpn11 inh | inhibition, % at 20 µM | 1,900 tested, 4% active;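 note: human MMP-2 activated beforehand with APMA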
Target sequence (P08253 whole entry, looked up): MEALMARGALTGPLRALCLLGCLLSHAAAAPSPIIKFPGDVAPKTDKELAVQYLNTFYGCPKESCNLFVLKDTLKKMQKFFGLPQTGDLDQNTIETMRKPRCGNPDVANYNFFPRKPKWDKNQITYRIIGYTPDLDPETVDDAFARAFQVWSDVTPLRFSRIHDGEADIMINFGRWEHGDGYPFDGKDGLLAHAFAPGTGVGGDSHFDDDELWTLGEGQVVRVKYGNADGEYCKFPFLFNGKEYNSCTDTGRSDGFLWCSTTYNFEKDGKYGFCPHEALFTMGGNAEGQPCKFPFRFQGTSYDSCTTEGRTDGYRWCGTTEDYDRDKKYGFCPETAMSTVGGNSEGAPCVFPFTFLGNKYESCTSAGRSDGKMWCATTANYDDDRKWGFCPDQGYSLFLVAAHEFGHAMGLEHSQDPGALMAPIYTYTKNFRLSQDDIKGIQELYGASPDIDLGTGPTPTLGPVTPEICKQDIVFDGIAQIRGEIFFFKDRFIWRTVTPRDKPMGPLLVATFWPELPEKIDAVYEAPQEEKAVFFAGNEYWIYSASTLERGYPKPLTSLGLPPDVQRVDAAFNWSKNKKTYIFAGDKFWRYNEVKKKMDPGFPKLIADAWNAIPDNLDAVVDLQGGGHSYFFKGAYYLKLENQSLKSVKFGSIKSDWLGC
Thrombin FP – blocks bovine thrombin, flagging nonselective RPN11 hits. inhibition, % at 20 µM. shares compounds with Rpn11 inh. 1,900 tested, 13% active. bovine thrombin cleavage of Ub4-pepOG, fluorescence polarization;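 active = mean inhibition at least 40% at 20 µM, or signal 3 deviations below plate average, so some actives read negative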;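 note: plate controls were thrombin with DMSO for no effect and buffer wells lacking thrombin for full effect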
Starred values were filed as active, the others as inactive; i = inactive; x = not tested or not shown; + = active, no number; ! = not active in a repeat. Only some compounds are listed: those with a hit (about 4.5% of all), similar ones and a draw of the others. Cut-off read from the data, not from the text of the source, unless noted: active = inhibition above about 40%; inactive = the rest.

SMILES	NR3A LBD binder	EBNA-1 inh	TPT1 inhibitor	Rpn11 inh	dFosB act	ZTA DNA inh	Rpn11 confirm	MMP-2 inh	Thrombin FP
COc1ccc(OCc2nnc(SCC(=O)Nc3ccc(C)cc3)o2)cc1	-10	4	5	3	8	3	x	x	x
CCCCN1C[C@H](CO)Oc2cccc(F)c2S1(=O)=O	-2	x	x	-3	-6	x	x	x	x
O=C(Nc1ccc(C2=NCCN2)cc1)c1ccc(C(=O)Nc2ccc(C3=NCCN3)cc2)c(Cl)c1	-11	10	2	90*	-62	-5	69*	47*	10
CC1(C(=O)NS(=O)(=O)Cc2ccccc2C(F)(F)F)CCN1C(=O)C/C=C/c1ccccc1 (stereo unspecified)	x	x	x	-2	x	x	x	x	x
O=C1SCCC1NS(=O)(=O)c1ccc([N+](=O)[O-])cc1 (stereo unspecified)	-4	-7	-2	-2	-5	-2	x	x	x
O=C(COC(=O)Cn1nnc2ccccc21)NC1CCCC1	1	4	-1	-2	2	10	x	x	x
CC(=O)c1c(O)c(C)c(O)c2c1OC1=CC(=O)C(C(C)=O)C(=O)[C@@]12C (stereo partly specified)	-6	x	x	111*	4	x	120*	-22	109*
CC(=O)C[C@H](O)CC(=O)[C@@H]1OC(=O)CCCCCc2ccccc21	1	x	x	-2	6	x	x	x	x
Oc1ccc(/C=N/Nc2ccc(C(F)(F)F)cn2)c(O)c1	x	-2	4	4	2	-1	x	x	x
CC1(C(=O)O)Sc2[nH]c(=O)sc2C2c3ccccc3OC(=O)C21 (stereo unspecified)	2	6	-7	48*	2	-4	-4	8	-2
Cc1ccc(C(=O)Nc2ccc(C(=O)N/N=C/c3cccnc3)cc2)cc1	11*	-16	3	57*	10	16	49*	i	-36
COCC(C)n1c(C)cc(C(=O)COC(=O)c2c(NC(C)=O)sc(C)c2C)c1C (stereo unspecified)	2	2	-3	49*	-13	-8	-11	-184	-23
CC1=C([N+](=O)[O-])C(c2ccccc2C(F)(F)F)NC(=O)N1C (stereo unspecified)	-2	6	1	9	-2	9	x	x	x
Cc1ccc(C(=O)NCC(=O)N(C)Cc2ccc(Cl)cc2Cl)s1	2	x	x	7	-12	x	x	x	x
COCCCNC(=O)C1=CCN(S(=O)(=O)c2ccc(C)cc2)CC1	-2	-5	4	-6	-6	14	x	x	x
O=S(=O)(c1cc(F)ccc1F)N1CCC2(CC1)OCCN2S(=O)(=O)c1cccs1	0	-12	1	7	3	-9	x	x	x
Cc1ccc[n+](-c2nc3ccccc3nc2C(=C=[N-])C#N)c1	-1	-1	15	49*!	-21	-10	12	-3	3
CCc1cc2c3c([nH]c2cc1S(=O)(=O)NCCCOC)CC(C)(C)CC3=O	0	6	0	9	-9	2	x	x	x
N#C/C(=C\c1cn(Cc2ccccc2)c2ccccc12)C(=O)NCc1ccco1	-3	25	-3	4	8	-3	x	x	x
CCNC(=O)c1cc(S(=O)(=O)N(C)C)c(Cl)cc1Cl	-1	9	-1	4	-4	10	x	x	x
CC1CCCN(C(=O)CN2CCC(c3nc4ccc(Cl)cc4[nH]3)CC2)C1 (stereo unspecified)	0	-5	3	-2	-1	-12	x	x	x
COc1cc(OC)c(N(C)S(=O)(=O)c2cccc(C(=O)OCC(=O)N(C)C3CCCCC3)c2)cc1Cl	3	x	x	-4	-7	x	x	x	x
CCOC(=O)C1=C(C)Nc2sc(C(=O)c3ccc(C)cc3)c(N)c2C1c1ccc(C(=O)OC)cc1 (stereo unspecified)	6	-1	11	41*	-4	2	-6	41*	-18
COc1ccc(S(=O)(=O)N(C)C[C@H]2Oc3ncc(-c4ccncc4)cc3C(=O)N([C@@H](C)CO)C[C@@H]2C)cc1	x	x	x	-3	x	x	x	x	x
CCN1/C(=C/c2ccc3cc(C)cc(C)c3[n+]2CC)Sc2cc(C)ccc21	-3	x	x	170*	-178	x	89*	-93	135*
SMILES	NR3A LBD binder	EBNA-1 inh	TPT1 inhibitor	Rpn11 inh	dFosB act	ZTA DNA inh	Rpn11 confirm	MMP-2 inh	Thrombin FP
CCC(=O)Nc1c(C#N)c2nc3ccccc3nc2n1C1CCCCC1	0	-4	1	92*	-10	-13	6	-29	-5
Cc1cc(C(=O)NCC23CC4CC(CC(C4)C2)C3)c(C)o1	x	-3	-5	x	x	-6	x	x	x
CCCc1cc(=O)oc2c3c(cc(OCC(=O)N4CCC(C(=O)O)CC4)c12)OC(C)(C)CC3	x	x	x	-11	x	x	x	x	x
CC(NC(=O)COC(=O)C1CC2CCCC(C1)C2=O)c1ccccc1 (stereo unspecified)	0	x	x	-1	3	-4	x	x	x
CC(OC(=O)c1cccs1)C(=O)NC1CC1 (stereo unspecified)	0	1	3	38*	-2	6	-4	-36	-19
CCn1nc(CC(=O)O)c2ccccc2c1=O	-1	6	-5	47*	4	11	-1	-33	-12
COCCCn1c(=O)/c(=C\c2ccccc2OC(F)F)s/c1=C(/C#N)C(N)=O	1	7	3	49*	-13	7	13	-11	3
CCCCCCSc1cc(-c2nc3cc(C)ccn3c2NC2CCCCC2)ccc1OC	-13	-10	8	52*	0	-15	11	7	-12
Cc1ccc(O)c(C(=O)c2cc(C#N)c(=O)n(Cc3ccccc3)c2)c1	-2	-4	14	40*	3	2	13	-3	17
CC(=O)N1CCN(c2ccc(NC(=O)c3cccc(OCc4ccccc4)c3)cc2)CC1	-14	-4	-6	82*	-7	-5	-6	-11	-13
O=C(CCC(=O)N(CC(=O)NC1CCCCC1)Cc1cccs1)Nc1nccs1	-1	6	-2	-2	5	-10	x	x	x
CCCCNC(=O)COC(=O)c1c2c(nc3ccccc13)/C(=C/c1cccs1)CC2	1	-4	21	41*	-4	7	5	-58	-1
Cc1ccc2c(c1)C(=O)CC(c1ccc3c(c1)OCCO3)O2 (stereo unspecified)	1	-12	1	0	-5	-15	x	x	x
CC(C)c1nnc(NC(=O)Cc2cccs2)s1	-1	7	-1	-3	5	13	x	x	x
COc1ccc(Cc2c(-c3ccccc3)nc3c(C)cc(Br)cn23)c(C)c1	x	x	x	63*	x	x	16	47*	10
